The values that follow come from PubChem BioAssay AID1259372 (The Scripps Research Institute Molecular Screening Center, 2018).

Among all 4,700 compounds or so, about 760 (16%) were called active. Not all results are given here. A number with no mark means an inactive call.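 Rule for the calls: active = inhibition above a cutoff derived from the DMSO control wells (cut at about 28% in these data); inactive = the rest.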

The term inhibition denotes the drop in the measured response relative to a control, in per cent.

This test deals with Microphthalmia-associated transcription factor (Homo sapiens) (UniProt O75030). Nature of the test: MITF inhibitors, retest of hits, confirmation, biochemical, AlphaScreen, triplicate (AID 1259372). The settings on record: AlphaScreen MITF homodimerization, biotin/His-MITF beads; at 2.6 µM; hits give high values. Background: Alpha assays give light when donor and acceptor beads are brought close together.
Microphthalmia-associated transcription factor (Homo sapiens), sequence (O75030 whole entry, looked up): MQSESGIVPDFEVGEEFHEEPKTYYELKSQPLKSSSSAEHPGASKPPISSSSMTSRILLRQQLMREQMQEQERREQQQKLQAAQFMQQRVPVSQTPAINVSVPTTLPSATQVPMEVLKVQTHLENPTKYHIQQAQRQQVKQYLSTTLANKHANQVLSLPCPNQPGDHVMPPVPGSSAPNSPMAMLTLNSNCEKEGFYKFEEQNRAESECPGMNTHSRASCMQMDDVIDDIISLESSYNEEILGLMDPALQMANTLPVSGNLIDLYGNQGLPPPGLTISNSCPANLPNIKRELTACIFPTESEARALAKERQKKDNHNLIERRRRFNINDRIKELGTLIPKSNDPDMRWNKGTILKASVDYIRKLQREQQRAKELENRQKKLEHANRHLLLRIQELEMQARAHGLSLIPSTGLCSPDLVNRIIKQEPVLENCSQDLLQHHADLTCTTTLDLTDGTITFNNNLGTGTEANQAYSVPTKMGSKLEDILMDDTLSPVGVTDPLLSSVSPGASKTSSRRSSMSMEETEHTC
Regarding `COc1cc(NC(=O)CCc2nc(C3=CCN(C)CC3)no2)cc(OC)c1OC`, the inhibition is 66.9% (active).

With `CCC(C)N1CCN(Cc2ccc(SC)cc2)CC1` (stereo not given), the inhibition is 3.6%.

In the case of `CCC(CC)N1CCN(Cc2ccc(F)cc2)CC1`, the inhibition was 3.06%.

Regarding `CCOC(=O)C1C2NC(=S)N(CC)C1(C)Oc1ccc(Cl)cc12` (stereo not given), the inhibition was 33.4% (active).

With `COc1ccc(CN2CCN(Cc3ccccc3)CC2)cc1C`, the inhibition is -1.48%.

As to `CN1CCC(N(C)c2ncnc3scc(-c4ccc(Cl)cc4)c23)CC1`, the inhibition is -5.93%.

For the molecule `CCC(C)N1CCN(Cc2cccc(OC)c2)CC1` (stereo not given), the inhibition is 13.4%.

`CSc1ccccc1NC(=O)CN(C)CC(=O)Nc1ccc(C#N)c(Cl)c1`: the inhibition is 4.26%.

Take `CCOC(=O)C1C2NC(=S)N(c3ccc(F)cc3)C1(C)Oc1c(OCC)cccc12` (stereo not given): the inhibition is 24.2%.

Take `Fc1ccccc1CN1CCN(Cc2ccccc2F)CC1`: the inhibition is 4.39%.
